Experimental data taken from PubChem BioAssay (NCI).
This is part of a sample that, as a whole, favours compounds with a hit. Of some 83,000 tested, about 20% had one in any assay.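 Negative percent growth values reflect cell death: -40 means 40% of the cells present at the start died, and -100 means all died.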 Unmarked numbers belong to inactive results. Calls of active or inactive are those of the source.

Each compound was assayed on MCF7 breast (assay: NCI-60 one-dose screen, 48 h (100 = growth as untreated, 0 = no growth, -100 = all killed)). Conditions: 10 µM unless noted.
Method: Growth inhibition of the MCF7 human tumor cell line is measured as a screen for anti-cancer activity. Cells are grown in 96 well plates and exposed to the test compound for 48 hours. Compounds are tested at a single concentration, which is 10^-5 M for most compounds. The reported endpoint is percent growth (GI% or GIPRCNT), where numbers from 0 - 100% represent growth inhibition, and numbers from -100% - 0 represent cell death. For example, a value of 40 represents 60% growth inhibition. A value of 0 means no net growth occurred over the course of the experiment. A value of -40 indicates 40% of cells at the beginning of the experiment died by the end of the experiment. A value of -100 means all cells are dead at the end of the experiment.
NCI-60 Human Tumor Cell Lines Screen was performed using the standard one-dose NCI protocol, which is described in more detail at https://dtp.cancer.gov/discovery_development/nci-60/default.htm.
Compounds with GIPRCNT values below 10 were considered active. Activity score was based on GIPRCNT using the following formula: […]
Score is 0 for GIPRCNT values of 100 or above, 50 for GIPRCNT values of 0, and 100 for GIPRCNT values of -100.

Structure (SMILES) | growth
O=S(=O)(Oc1ccc(-c2cn3ccoc3n2)cc1)c1cccc(C(F)(F)F)c1 | 89.5%
Cc1[nH]c(C(=O)Nc2ccccc2OCc2cccc(C(=O)NCCN)c2)cc1Cl | 11.3%
O=C(/C=C/c1ccc(F)cc1)Nc1cccc2cccnc12 | 6.92% (active)
Cn1cc(-c2nc(N)nnc2-c2c[nH]c3ccc(Br)cc23)c2cc(F)ccc21 | 47.4%
CN1CC[C@@H]2[C@@]3(C)CC[C@H](O)C(C)(C)[C@@H]3CC[C@@]2(C)[C@]2(C)CC[C@@]3(CO)CCC(C)(C)C[C@@H]3C12 (stereo not given in full) | 77%
CC(C)NC(=O)c1cc(-c2ccc(NC(=O)Nc3ccc(F)c(C(F)(F)F)c3)cc2)nc2cccnc12 | 91.8%
CCc1nnc(NC(=O)c2cc(-c3ccc(Cl)cc3Cl)oc2C)s1 | 84.9%
CC1=C(C)C(=O)C(Nc2ccc(C)c(C)c2)=C(Br)C1=O | 64.2%
O=S(=O)(Oc1ccc(-c2cn3ccsc3n2)cc1)c1cccc(C(F)(F)F)c1 | 90.1%
CN1CCC[C@]2(C)[C@H]3CC[C@@H]4[C@@H]5[C@H]6OC[C@@]5(CCC6(C)C)CC[C@@]4(C)[C@]3(C)CC[C@H]2C1(C)C | 8.03% (active)
O=C(Nc1ccccc1)Nc1nc2ccc([N+](=O)[O-])cc2[nH]1 | 53.7%
C#CCOc1ccc(/C=N/Nc2nc(-c3ccc(OC)cc3)cs2)cc1 | 69.8%
O=C(CSc1nnc(-c2ccc(Cl)cc2)n1-c1ccccc1)Nc1ccc(Cl)cc1 | 53.3%
CC[C@]12C=CCN3CC[C@@]4(c5ccc(OC)cc5N(C)[C@H]4[C@@](O)(C(=O)OC)[C@@H]1OC(=O)CCN1CCc4ccccc4C1)[C@@H]32 | 82.5%
Oc1[nH]c2ccc(Cl)cc2c1N=Nc1nc(N=Nc2c(O)[nH]c3ccc(Cl)cc23)nc(N2CCOCC2)n1 | 43.1%
CN1CCN(c2ccc(Nc3nc(NCCCNS(=O)(=O)c4ccc(C(F)(F)F)cc4)c4sccc4n3)cc2)CC1 | -70% (active)
O=c1nc(Nc2ccc([N+](=O)[O-])cc2O)sc2ccccc12 | 18.1%
Cn1cc(-c2nnc(N)nc2-c2c[nH]c3ccc(F)cc23)c2cc(Br)ccc21 | 12.3%
O=C(O)CC1CCN(c2ccc3nnc(Cl)n3n2)CC1 | 91.2%
CCN(CC)c1ccc(/C=N/NC(=O)c2ccc(NS(C)(=O)=O)cc2)c(O)c1 | 6.08% (active)

Structure (SMILES) | growth
COc1ccc(-c2cnc(NC(=O)CCCCCCNC(=O)C(O)(O)C(F)(F)F)s2)cc1 | 7.73% (active)
Oc1[nH]c2ccc(Cl)cc2c1N=Nc1nc(N=Nc2c(O)[nH]c3ccc(Cl)cc23)nc(N2CCCCC2)n1 | 51.7%
CC(=O)N1N=C(c2cc3ccccc3oc2=O)CC1c1cn(-c2ccccc2)nc1-c1ccc(C)cc1 (stereo not given) | 90.8%
C#Cc1nc(/C=C\CCCCCCC(=O)NO)cs1 | 35.2%
CCN(CC)CCOc1ccc(C(=C(c2ccccc2)C2CCCC2)c2ccc(OCCN(CC)CC)cc2)cc1 | -57.3% (active)
O=C(Nc1ccc(N=Cc2c(O)[nH]c3ccccc23)cc1)Nc1ccc(S(=O)(=O)Nc2ncccn2)cc1 | 85%
CN1CCN(c2ccc(C(=O)/C=C/c3cc(F)cc(C(F)(F)F)c3)cc2)CC1 | 8.55% (active)
O=C(CCCCCCNC(=O)C(O)(O)C(F)(F)F)Nc1ncc(-c2ccc(Br)cc2)s1 | 6.6% (active)
O=C(NCCNc1cc(-c2cn(-c3ccccc3)nc2-c2cccc(O)c2)ccn1)Nc1cc(C(F)(F)F)cc(C(F)(F)F)c1 | 87.2%
CCOC(=O)Nc1ccc2c(ccn2C(=O)c2cccc(F)c2)c1 | 26%
COc1ccc(C2c3[nH]c4ccc(Cl)cc4c3CCN2c2oc(CO)nc2C#N)cc1 (stereo not given) | 32%
CC(=C(c1ccc(OCCCN(C)C)cc1)c1ccc(OCCCN(C)C)cc1)c1ccc(Cl)cc1 | 37.9%
Brc1cc(-c2cc(-c3ccc4c(c3)OC=CO4)[nH]n2)cs1 | 25.1%
CN(C)c1cccc2c(S(=O)(=O)Nc3cccc(-c4csc(NC(=O)CCCCCN5CCN(CCO)CC5)n4)c3)cccc12 | 35.8%
C#C[C@]1(O)CC[C@H]2[C@@H]3CC=C4c5sc(Nc6ccc(C)cn6)nc5CC[C@]4(C)[C@H]3CC[C@@]21C | -68.9% (active)
NC(=O)n1c(=O)n(-c2cccc(C(F)(F)F)c2)c(=O)c2cc(-c3ccc(F)cc3F)ccc21 | 0.6% (active)
CCCCc1nc2c(N)nc3ccccc3c2n1Cc1cccc(CN)c1 | 24.8%
Cc1[nH]c(C(=O)Nc2ccccc2OCc2cccc(C(=O)NC3CCCNC3)c2)c(Cl)c1Cl (stereo not given) | -77.8% (active)
O=C(COc1ccc(/C=C2\C(=O)Nc3ccc(Cl)cc32)cc1)Nc1ccc(Cl)cc1 | 56.3%
N#Cc1c(-c2cccs2)cc(-c2cnccn2)nc1SCC(=O)N/N=C/c1cccs1 | 32.1%
